# SMN2 splice up: enhancers of SMN2 splice variant expression. HEK293 SMN2-luciferase splicing reporter, luminescence, 30-36 h. Potency, µM (titrated, usually from 46.1 µM), for inactives: at the top dose activity change, positive = activation, actives largely listed as activators. 2.8% of 210,000 active. AID 1458; note: % of control where 0% means no effect; nearly all actives have a fitted effect of over 55% in size
#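 HEK293 cells carry an SMN2 minigene-luciferase reporter in which exon 7 inclusion puts luciferase in frame. Cells were seeded at 2000 cells/well, attached for 10-12 hours, then exposed to compounds for 30-36 hours at 37C before ONE-Glo luminescence.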
# ELG1 genotoxic: genotoxicity induction in ELG1-luciferase HEK293T cells; Potency, µM (series often up to 46 µM), without a hit: at the top dose activity change, positive = activation, usual class: activators; HEK293T ELG1-luciferase reporter, luminescence, 16 h; 1.3% of 330,000 active; note: % of control where 0% means no effect; nearly all actives have a fitted effect of over 60% in size
#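 Genotoxicity was scored as increased ELG1-luciferase reporter signal, measured by ONE-Glo luminescence (30 min, room temperature). Compound or vehicle exposure of the HEK293T reporter cells lasted 16 hr at 37°C.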
# FLuc counter: firefly luciferase modulation, counter-screen for miR-21 project | purified FLuc, Km substrates, luminescence inhibition | Potency, µM (top dose mostly 57.5 µM), for inactives: at the highest dose activity change, negative = inhibition, most hits filed as inhibitors | 6.9% of 360,000 active;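 note: plate controls were vehicle for no effect and reference inhibitor for full effect; nearly all actives have a fitted effect of over 55% in size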
# Target sequence (P08659 whole entry, looked up): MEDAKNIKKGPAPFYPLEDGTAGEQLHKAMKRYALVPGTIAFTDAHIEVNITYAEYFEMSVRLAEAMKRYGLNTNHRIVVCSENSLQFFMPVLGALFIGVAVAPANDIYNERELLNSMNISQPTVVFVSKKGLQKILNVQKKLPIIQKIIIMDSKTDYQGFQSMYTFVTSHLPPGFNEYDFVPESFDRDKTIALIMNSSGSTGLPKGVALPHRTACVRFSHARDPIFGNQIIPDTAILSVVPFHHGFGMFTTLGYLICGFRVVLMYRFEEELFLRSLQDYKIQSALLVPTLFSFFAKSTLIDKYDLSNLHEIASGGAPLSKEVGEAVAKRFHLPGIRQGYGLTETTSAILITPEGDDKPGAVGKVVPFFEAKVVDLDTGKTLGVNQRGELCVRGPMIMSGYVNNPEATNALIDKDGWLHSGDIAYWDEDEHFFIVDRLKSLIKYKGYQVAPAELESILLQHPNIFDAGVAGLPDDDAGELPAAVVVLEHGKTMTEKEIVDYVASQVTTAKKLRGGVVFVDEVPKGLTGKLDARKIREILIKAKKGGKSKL
#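 Biochemical qHTS of compounds, final roughly 60 µM downward over six points, against 10 nM purified firefly luciferase using Km concentrations of substrates (10 uM D-luciferin, 10 uM ATP) in Tris acetate pH 7.5 buffer; luminescence output.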
# NPC1 promoter act: activators of NPC1 promoter | Huh7 NPC1 promoter luciferase reporter, 24 h | Potency, µM (top dose mostly 9.22 µM), for the others: top-dose activation, usual class: activators | 2.4% of 320,000 active; note: % of control where 0% means no effect; nearly all actives have a fitted effect of over 60% in size
#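 Luciferase expression driven by the NPC1 promoter was measured in stably transfected Huh7 cells after a 24 h compound incubation, using a luciferase reagent and a luminescence read.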
# KinaseGlo FLuc: Kinase-Glo luciferase inhibition (counter-screen). Q27757. Kinase-Glo luciferase, ATP luminescence, 8 min. Potency, µM (titrated, usually from 38.3 µM), inactives show top-dose activity change, negative = inhibition, usual class: inhibitors. 0.28% of 200,000 active; note: % is set by controls: 0 for no effect and ±100 for the full control effect; nearly all actives have a fitted effect of over 60% in size
#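 Inhibition of Kinase-Glo luciferase light generation was assessed at 10 uM ATP in pH 7.2 imidazole buffer, with luminescence measured after eight minutes at ambient temperature.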
# Rab9 promoter act: Rab9 promoter activation. Huh7 Rab9 promoter-luciferase reporter, luminescence, 24 h. 2.8% of 320,000 active. AID 485297. Potency, µM (series often up to 9.22 µM), for the others: top-dose activation, negative = inhibition, hits mostly activators; note: % of control where 0% means no effect; nearly all actives have a fitted effect of over 60% in size
#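 Measured in stably transfected Huh7 cells bearing a Rab9 promoter–luciferase construct: 24 h compound treatment at 37 °C, followed by luminescence detection.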
# * = called active by the depositor; ? = inconclusive; . = not tested or not shown; [ ] = another dose, or the depositor's remark. An excerpt weighted towards active compounds, which were near 7.5% of everything screened. Calls come from the whole dose curve; as a rule, active = well fitted curve in the direction sought with a large enough effect; inconclusive = small, poorly fitted or top-dose-only effect, or another doubt; inactive = no such curve, though single readings can be large; an effect the other way counts as inactive or inconclusive. Potency is the fitted concentration of half-maximal effect.
SMILES,SMN2 splice up,ELG1 genotoxic,FLuc counter,NPC1 promoter act,KinaseGlo FLuc,Rab9 promoter act
Cc1ccc(NC(=O)c2ccc(OC(=O)COc3ccc(Cl)cc3C)cc2)cc1,13µM*,?,?,4µM*,-4%,3.5µM*
O=C(Nc1ccccn1)c1cccc(S(=O)(=O)N2CCCCC2)c1,-2%,-1%,-5%,-1%,0%,-3%
COc1ccccc1S(=O)(=O)Nc1cccc(-c2nnc3n2CCCCC3)c1,-3%,-1%,1%,-3%,6%,-10%
COc1ccccc1/C=C/C(=O)Nc1ccc2c(c1)OCCO2,2.8µM*,?,0.85µM*,?,-5%,0.71µM*
O=C(Cn1cnc2c(nc3n2CCCCC3)c1=O)Nc1ccc(F)c(Cl)c1,.,.,-8%,.,.,.
CCN1C(=O)N/C(=C/c2cc(C)n(Cc3ccccc3)c2C)C1=O,30%,18%,3.4µM*,?,-1%,?
COc1cccc(C(=O)Nc2ccc(-c3nc4ccc(C)cc4s3)cc2)c1OC,.,.,-1%,.,.,.
NS(=O)(=O)c1cccc(NC(=O)c2cccc(-c3ccc(O)cc3)c2)c1,.,1%,17µM*,1%,.,-1%
COC(=O)c1scc(-c2ccc(C)cc2)c1S(=O)(=O)Nc1ccc(OC(F)(F)F)cc1,.,.,-1%,.,.,.
CCOC(=O)C(C(=O)OCC)N(C#N)c1nc(SC)nc(N(C)C)n1,-24%,-1%,7%,-2%,2%,4%
COc1cc(OC)c(-c2nc3ccccc3s2)cc1OC,.,-4%,12µM*,10%,-2%,9%
O=S(=O)(NCCCCCCc1ccccc1)c1cccc2c(Cl)cccc12,.,.,.,.,3%,.
COc1ccc(NC(=O)c2cccs2)c([N+](=O)[O-])c1,20%,?,?,?,-6%,4µM*
COc1ccc(NC(=O)CSc2ccccn2)cc1,?,16%,?,21%,-4%,?
CC(C)c1ccc(/C=N/NC(=O)C2CCCC2)cc1,.,5.8µM*,12µM*,2µM*,.,2.5µM*
O=C1CC2(CCCC2)CC(=O)N1CCCCNC[C@H]1COc2ccccc2O1,.,.,.,.,5%,.
COc1ccccc1NS(=O)(=O)c1cccc(C(=O)N/N=C(\C)c2ccc3c(c2)OCCO3)c1,-9%,0%,15µM*,-1%,-3%,1%
Cc1ccc(NC(=O)c2ccccc2F)nc1,7.9µM*,1.8µM*,4.8µM*,1.1µM*,?,0.71µM*
Cc1[nH]n(-c2ccccc2)c(=O)c1C(c1cc(Cl)ccc1O)c1c(C)[nH]n(-c2ccccc2)c1=O,3%,.,19µM*,.,.,.
CC1=CCC(/C=N\Nc2nnc3c(n2)[nH]c2ccccc23)CC1 (stereo not drawn),9%,?,1.5µM*,?,-4%,?
COc1cccc(CNC(=O)C2CCN(Cc3cc4ccccc4n3Cc3ccc(C)cc3)CC2)c1,.,.,-2%,.,.,.
COc1ccc2c(c1)CC/C(=C\Nc1ccc3c(c1)OCO3)C2=O,35µM*,8%,1.2µM*,3.5µM*,-9%,2.5µM*
COc1ccc(-n2ncc(C(=O)N3CCN(c4ccccn4)CC3)c2C2CCN(C(=O)OC(C)(C)C)CC2)cc1,.,.,-1%,.,.,.
COC(=O)c1ccc(NC(=O)CSc2cn(CC(=O)N3CCCCC3)c3ccccc23)cc1,.,.,-2%,.,.,.
CC(C)(C)n1cnc2cc(NC(=O)c3ccco3)ccc21,.,?,9.5µM*,0.28µM*,.,0.71µM*
SMILES,SMN2 splice up,ELG1 genotoxic,FLuc counter,NPC1 promoter act,KinaseGlo FLuc,Rab9 promoter act
O=C1NN(c2ccccc2)C(=O)/C1=C/c1ccc(Sc2cccc3ccccc23)o1,.,3%,-2%,1%,-2%,-2%
CCOc1ccc(NC(=O)c2oc(=O)c3ccccc3c2-c2ccc(C)cc2)cc1,.,.,-1%,.,.,.
COc1cccc(N2CC(NC(=O)c3cccc(OC)c3OC)CC2=O)c1 (stereo not drawn),.,.,-4%,.,.,.
O=C(NC(=S)Nc1cccc(NC(=S)NC(=O)c2ccco2)n1)c1ccco1,-6%,4%,-4%,1%,2%,2%
COc1ccc(NC(=O)CCCn2c(=O)c3cccn3c3ccccc32)c(OC)c1,.,.,0.85µM*,.,.,.
O=C(Nc1cc2ccccc2oc1=O)c1ccccc1,0.89µM*,?,0.43µM*,0.4µM*,11µM*,0.18µM*
COc1ccc(NC(=O)Cn2c(=O)n(CCCC(=O)NCCc3ccc(C)cc3)c(=O)c3ccccc32)cc1Cl,-2%,.,4%,.,.,.
Cc1ccc2nc(/C=C/c3cccc(F)c3)ccc2c1,10µM*,1.8µM*,1.2µM*,3.5µM*,-3%,2µM*
Cc1nc(N=C(N)N)nc2ccccc12,-25%,-4%,1%,-11%,0%,-21%
CCSc1nc2ccccc2[nH]1,15%,-7%,-8%,6%,-2%,-9%
COc1ccc(-c2coc3cc(O)ccc3c2=O)cc1OC,28%,?,19µM*,?,7%,?
O=C(N/N=C/c1ccccc1)c1ccc2c(c1)OCO2,.,?,?,0.56µM*,.,0.4µM*
Cc1ccc(-n2nc(C(=O)N3CCN(c4cc(Cl)ccc4C)CC3)c(=O)n(C)c2=O)cc1,.,.,0%,.,.,.
Cc1ccc(/C(N)=N/OC(=O)c2ccc(F)cc2)cc1,?,10µM*,4.8µM*,16%,-4%,15%
COc1ccc(-c2nc(CSCC(=O)N3CCN(c4cccc(C)c4C)CC3)c(C)o2)cc1OC,.,.,-18%,.,.,.
Cc1coc2cc3oc(=O)c(CC(=O)NCc4cccc(Cl)c4)c(C)c3cc12,-9%,.,-6%,.,.,.
O=C(Nc1nnc(-c2ccncc2)o1)c1cccc(N2C(=O)CCC2=O)c1,-14%,1%,-19%,-2%,2%,0%
C/C(N)=C(/C#N)C(=O)CSc1nc2ccccc2[nH]1,?,21µM*,21µM*,?,-6%,?
Clc1ccccc1OCc1nc(-c2ccc(Br)o2)no1,?,23µM*,15µM*,30%,-4%,?
Cn1nccc1C(=O)Oc1ccc(/C=N/NC(=O)c2ccccc2O)cc1,-17%,2%,17µM*,-1%,-2%,9%
COC(=O)c1ccc(CSc2ncnc3c2nnn3-c2ccc(F)cc2)o1,-10%,3%,8.5µM*,3%,3%,-9%
COc1c(C(=O)NNC(=O)c2ccccc2Cl)csc1Br,.,?,21µM*,3.5µM*,.,?
CCOC(=O)c1cnn(-c2nc(-c3ccccc3)cs2)c1C(F)(F)F,-10%,0%,?,-5%,4%,-3%
O=C(Nc1ccc2c(c1)OCCO2)c1ccc(Br)s1,1.1µM*,1.5µM*,0.67µM*,3.5µM*,-7%,1.6µM*

# Source: PubChem
